A selection: hits, their analogues and other compounds. The true share with any hit is near 0.58%.
B2AR arrestin: beta2AR (human) beta-arrestin recruitment activity. P07550. beta-arrestin recruitment to beta2AR, cell-based reporter. Potency, µM (highest dose often 46.1 µM), without a hit: top-dose activation, usual class: activators. 0.02% of 330,000 active;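 also: potency is read from the fitted curve at half-maximal effect; 0% = DMSO controls and full agonism = EC100 isoproterenol or metaproterenol; nearly all actives have a fitted effect of over 65% in size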
Target sequence (P07550 whole entry, looked up): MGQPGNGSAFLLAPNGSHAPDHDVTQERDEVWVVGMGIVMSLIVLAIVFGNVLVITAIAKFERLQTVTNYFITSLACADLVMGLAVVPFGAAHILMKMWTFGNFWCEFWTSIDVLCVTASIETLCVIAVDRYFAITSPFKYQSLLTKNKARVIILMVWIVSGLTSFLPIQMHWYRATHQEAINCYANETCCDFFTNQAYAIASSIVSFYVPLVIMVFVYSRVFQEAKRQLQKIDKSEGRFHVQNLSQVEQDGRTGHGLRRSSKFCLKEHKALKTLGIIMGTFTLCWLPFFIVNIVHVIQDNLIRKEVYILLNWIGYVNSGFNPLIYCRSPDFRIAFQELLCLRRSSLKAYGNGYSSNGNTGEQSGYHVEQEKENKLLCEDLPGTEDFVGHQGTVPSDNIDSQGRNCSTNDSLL
PKM2 activator: increases activity of human pyruvate kinase M2; P14618; purified PKM2, Kinase-Glo ATP luminescence, activation; response scale: 0% is enzyme alone, no compound; Potency, µM (titrated, usually from 57.5 µM), inactives show top-dose activation, usual class: activators; 0.34% of 260,000 active; AID 1631; also: potency is read from the fitted curve at half-maximal effect; % is scaled to controls: 0 for no effect and ±100 for the full control effect; nearly all actives have a fitted effect of over 55% in size
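Kinase-Glo luminescence reports ATP generated from ADP (0.1 mM) and PEP (0.5 mM) by purified hPK-M2 after 1 h at room temperature, pH 7.2 imidazole buffer; intermediate enzyme activity allows detecting inhibitors and activators.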
IL2 activator: IL-2 activation; IL-2 activation reporter assay, cell-based qHTS; stimulated with anti-CD3/CD4/CD28 beads; in transgenic mouse T cells; activation, % (series mostly up to about 46 µM); 0.065% of 360,000 active; AID 652025; in the data active = activation above about 50%; inconclusive = mostly about 30% to 49%; also: 0% is about no effect
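Unstimulated transgenic mouse T cells; 60-min compound exposure; bead-based TCR/CD4/CD28 stimulation; 18 h culture, 37 degrees C; dual fluorescence (EGFP, DsRed) plate cytometry.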
Epigenetic reg: epigenetic control regulation, reporter derepression; AID 1865; 0.2% of 280,000 active; Potency, µM (series often up to 53.9 µM), without a hit: top-dose GFP activation, actives largely listed as activators; murine LDR cells, GFP reporter derepression, 30 h; also: potency is read from the fitted curve at half-maximal effect; % of control where 0% means no effect; nearly all actives have a fitted effect of over 60% in size
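GFP-positive cell count by laser-scanning cytometry (objects 20–120 um) after 30 h, 37 C compound exposure of murine LDR cells; reporter is CMV-GFP integrated at a silenced locus, inducible by HDAC or DNMT inhibitors.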
PINK1 modulator: PINK1 expression modulation | PINK1 immunofluorescence, high-content cytometry, 24 h | Potency, µM (highest dose often 76.6 µM), inactives show at the top dose activation (PINK1 increase), most hits filed as activators | 0.2% of 410,000 active; active = well fitted activation curve with a large enough effect; inconclusive = small, poorly fitted or top-dose-only effect; cell line not stated here; also: potency is read from the fitted curve at half-maximal effect; % of control where 0% means no effect; nearly all actives have a fitted effect of over 65% in size
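PINK1 protein, normally rapidly degraded, was detected by immunofluorescence after 24 hour compound treatment of a stable cell line. Titration data (5 concentrations) came from laser-scanning cytometry, with CCCP-treated wells as controls.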
Numbers without * were called inactive; ? = inconclusive; . = not tested or not shown; [ ] = dose if it differs, or a comment. Unless noted, calls follow the shape of the dose curve; as a rule, active = well fitted curve in the direction sought with a large enough effect; inconclusive = small, poorly fitted or top-dose-only effect, or another doubt; inactive = no such curve, though single readings can be large; an effect the other way counts as inactive or inconclusive.

SMILES | B2AR arrestin | PKM2 activator | IL2 activator | Epigenetic reg | PINK1 modulator
CCc1ccc(NC(=O)C2CCN(S(C)(=O)=O)CC2)cc1 | 5% | 5% | 56* | 0% | .
Cn1c(=O)oc2cc(S(=O)(=O)Nc3ccc(O)cc3)ccc21 | -1% | 8.9µM* | 0 | -1% | -1%
O=C1C=CC(=O)N1c1cccc(-c2ccccc2)c1 | -1% | 3.2µM* | 0 | -1% | 5%
COc1ccc(-c2c(C#N)c(N)nc3sc(C(=O)c4ccccc4)c(N)c23)cc1 | -1% | 4% | 0 | 0% | -1%
O=C(NCCOC(=O)c1ccc(C(=O)OCCNC(=O)c2cccnc2)s1)c1cccnc1 | -1% | 16µM* | 2 | 0% | 13%[38.3 µM]
CC(C)(CNC(=O)c1cnn(-c2ncc3c(n2)-c2ccccc2CCC3)c1C1CC1)N1CCOCC1 | . | . | . | . | 0%
CCOc1ccc(NC(=O)/C(C#N)=C/c2ccc(N3CCCC3)c(C)c2)cc1 | -1% | 2% | 270* | 1% | ?
Cc1ccc2nc(/C(C#N)=C\c3ccc(N4CCOCC4)o3)[nH]c2c1 | 0% | -1% | ? | 14µM* | 11µM*
COc1ccc(-c2[nH]n(-c3ccc([N+](=O)[O-])cc3)c(=O)c2C=NCc2ccccc2)cc1 | 0% | 1% | 2 | 13µM* | 7%
C/C(=N\Nc1ncc(Cl)cc1Cl)c1ccccn1 | 4% | 8% | 71* | 0.63µM* | 0%
Cc1nc(Nc2ccc(Cl)c(Cl)c2)sc1C(=O)Nc1ccccc1 | -2% | 4% | -3 | 0% | -2%
Cc1ccc(C(=O)NCCc2nnc3n2CCN(Cc2ccc4ccccc4c2)CC3)c(C)c1 | . | . | . | . | 0%
O=C(Cc1cccs1)N1CCN(S(=O)(=O)c2ccccc2)CC1 | 0% | 26% | -1 | -1% | -1%
O=S(=O)(Nc1ccc(NS(=O)(=O)c2ccccc2)c2ccccc12)c1ccccc1 | . | . | -1 | . | 3%
CCOC(=O)N1CCN(Cc2ccc3c(c2)CN(C(=O)c2cc(-c4ccccc4)no2)CCO3)CC1 | . | . | . | . | -1%
O=C(CSc1nnc(-c2ccncc2)s1)Nc1ccccc1 | 0% | 4µM* | 1 | . | 2%
O=C(CSc1ccc(F)cc1)N1CCC(c2nc3ccccc3s2)CC1 | 0% | 20µM* | -3 | 3% | -2%
C=CCc1cccc(CNc2nc3ccccc3n2CCC)c1O | -3% | 28µM* | -3 | -2% | 8%[38.3 µM]
COc1ccc(N(C(C)=O)C2SC(=O)N(c3ccccc3)C2=O)cc1 (centres undefined) | . | . | . | . | 0%
CCc1cccc(NS(=O)(=O)c2ccc3c(c2)NC(=O)CC(=O)N3)c1 | 0% | 9% | 0 | -4% | -3%
O=C(NCCN1Cc2ccccc2OC(c2ccsc2)C1)c1cncs1 (centres undefined) | . | . | . | . | -1%
Cn1nccc1C(=O)NCC1CCC2(CCN(Cc3cccc4ncccc34)CC2)O1 (centres undefined) | . | . | . | . | 0%
Cn1cnnc1Sc1cc(N2CCN(S(=O)(=O)c3ccc4ccccc4c3)CC2)ccc1[N+](=O)[O-] | -1% | 0.35µM* | 0 | 0% | -1%
Cc1ccc(OCC(=O)N/N=C/c2ccccc2)c([N+](=O)[O-])c1 | 0% | 4% | 1 | 3% | 2%
CN(C(=O)C(C)(C)C)[C@H]1C[C@H]2c3[nH]c4ccccc4c3CCN2C(=O)[C@H]1CO | . | . | -2 | . | 1%
SMILES | B2AR arrestin | PKM2 activator | IL2 activator | Epigenetic reg | PINK1 modulator
CCN(CC)CCNC(=O)c1cnn(-c2nccc(-c3cc4ccccc4o3)n2)c1C | . | . | . | . | 0%
N#CC(C#N)=C1c2cc(S(=O)(=O)NCCO)ccc2-c2ccc(S(=O)(=O)NCCO)cc21 | 0% | 1.3µM* | 3 | 3% | -1%
COc1ccc(-c2csc(/C(C#N)=C/Nc3ccc4c(c3)OCCO4)n2)cc1 | 0% | -4% | 1 | 10µM* | 5%
O=C(Nc1ncc(S(=O)(=O)c2ccc([N+](=O)[O-])cc2)s1)c1ccc2ccccc2c1 | -2% | 3% | 0 | 0% | 14µM*
CCCN(C(=O)c1cc2c(s1)CCC2)c1c(N)n(Cc2ccccc2)c(=O)[nH]c1=O | 0% | 22µM* | -2 | 0% | 0%
N#C/C(=C\c1ccc(N2CCOCC2)o1)C(=O)NCC1CCCO1 (centres undefined) | 0% | -4% | -3 | 1% | 1%
COc1ccc(C(=O)NCCN2Cc3cc(C)ccc3OC(C)C2)c(OC)n1 (centres undefined) | . | . | . | . | -1%
COc1ccc(O)c(CN2CCC3(CCC(CNC(=O)c4ccco4)O3)CC2)c1 (centres undefined) | . | . | . | . | 0%
CC(=O)c1cc(NC(=O)c2cccc(C(F)(F)F)c2)c(=O)oc1/C=C/N(C)C | 0% | 1% | 58* | 18% | ?
CCNc1nc(OC)nc(Oc2ccc(C(=O)OC)cc2)n1 | 0% | 2% | 1 | 0% | 1%
NC(=S)n1[nH]c(-c2ccc([N+](=O)[O-])cc2)c(N=Nc2ccccc2[N+](=O)[O-])c1=O | 7% | ? | 1 | 0% | 4%
COC(=O)NC(NC(=S)Nc1ccc([N+](=O)[O-])cc1)C(Cl)(Cl)Cl (centres undefined) | 0% | -8% | 0 | 0% | 20µM*
O=c1c2c3c(sc2[nH]c(=S)n1Cc1ccco1)CCC3 | 0% | 11µM* | -1 | -2% | 6%
O=c1[nH]c(N/N=C\c2ccc3c(c2)OCO3)nc2ccccc12 | 0% | -14% | -2 | -3% | 5%
O=C(C[n+]1cc(Br)cc2ccccc21)c1ccccc1 | 0% | 1% | -2 | . | 40µM*
CCOc1ccccc1Nc1nnc(-c2cc3cc(OC)ccc3oc2=O)s1 | . | . | . | 18µM* | 5%
Cc1cc(CNC(=O)c2cnn(-c3nccc(-c4ccc5c(c4)OCO5)n3)c2C2CC2)on1 | . | . | . | . | 1%
CN(C)c1cccc(C(=O)NCC2Cc3cccc(-c4cncnc4)c3O2)c1 (centres undefined) | . | . | . | . | 0%
CCN1/C(=C2/SC(=S)N(NC(C)=O)C2=O)Sc2ccccc21 | 0% | 3% | ? | . | 22µM*
N/C(=N\NC(=O)c1ccccc1)c1cc2ccccc2oc1=O | 0% | -7% | 0 | 1% | 1%
Cc1ccc(C)c(Oc2cc(NC(=O)CCCn3nc(C)c([N+](=O)[O-])c3C)cc([N+](=O)[O-])c2)c1 | 0% | -2% | 0 | -2% | 45µM*
O=C1c2cc(S(=O)(=O)NCCO)ccc2-c2ccc(S(=O)(=O)NCCO)cc21 | 0% | 5.6µM* | -4 | 0% | 0%
Cc1noc(C)c1C(=O)Nc1sc(C)c(-c2ccccc2)c1C#N | 0% | 7% | 0 | 2% | 28µM*
COc1ccc(CNc2cccc3[nH]c(C(F)(F)F)nc23)cc1 | 0% | . | 0 | . | ?
COc1cc(=O)n2c(c1C(=O)NC(C)c1ccco1)CCN(C(=O)c1ccccc1SC)CC2 (centres undefined) | . | . | . | . | -1%
